The record followed here is PubChem BioAssay (EPA / NIEHS).

A short description of experiment [1]: ATG_NFI_CIS: Attagene CIS-FACTORIAL HepG2 Assay for human Nuclear Factor I (NFI) (AID 2282989). As to conditions: HepG2 cis-regulatory reporter, NFI response element transcription; actives raise or lower the signal. In a few lines: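 Read-out: reporter mRNA via RT-PCR plus capillary electrophoresis with fluorescence detection. Transiently transfected HepG2 (endogenous TF activity on cis promoters), 24 h compound exposure; gain or loss of signal fitted against DMSO.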

In experiment [2] the target is Myc proto-oncogene protein (Homo sapiens) (UniProt P01106). Nature of the experiment: ATG_Myc_CIS: Attagene CIS-FACTORIAL HepG2 Assay for human Myelocytomatosis (Myc) Proto-Oncogene Transcription Factor (AID 2282990). As to conditions: HepG2, Attagene cis-reporter transcription factor activity; actives raise or lower the signal. The method, boiled down: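 After 24 h chemical treatment of HepG2 cells carrying multiplexed cis-regulated reporter constructs, reporter transcripts quantified by RT-PCR and capillary electrophoresis of fluorescent fragments. Gain or loss fitted against DMSO baseline.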

Experiment [3] is described as follows: ATG_Oct_MLP_CIS: Attagene CIS-FACTORIAL HepG2 Assay for human Octamer-Binding Transcription Factor (Oct) (AID 2282993). As to conditions: HepG2 Attagene cis-factorial Oct reporter, mRNA; actives raise or lower the signal. In a few lines: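 Read-out: reporter mRNA via RT-PCR plus capillary electrophoresis of 6-FAM-labelled fragments. Transiently transfected HepG2, 24 h exposure, endogenous TF activity on cis elements. Gain or loss of signal fitted relative to DMSO.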

The nature of experiment [4]: BSK_3C_uPAR: BioMAP Diversity Plus: 3C Assay for Urokinase-type plasminogen activator receptor (uPAR) Biomarker Activity (AID 2282998). The note with it: BioMAP 3C HUVEC, uPAR biomarker ELISA; actives raise or lower the signal. In a few lines:
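HUVEC primary cells; 24 h post-dose; uPAR by ELISA; gain or loss of signal fitted bidirectionally vs DMSO baseline.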
On the technique in general: In an ELISA, binding on a coated surface is turned into a signal by an enzyme label.

Experiment [5] can be described thus: BSK_3C_VCAM1: BioMAP Diversity Plus: 3C Assay for Vascular cell adhesion molecule 1 (VCAM1) Biomarker Activity (AID 2282999). The note with it: BioMAP 3C HUVEC, VCAM1 ELISA, cytokine-stimulated; actives raise or lower the signal. The method, boiled down: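 Endothelial cells from human umbilical vein are treated with test chemical. At 24 h, VCAM-1 is measured by ELISA, and responses in either direction are fitted relative to DMSO.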

Experiment [6] is described as follows: BSK_4H_Eotaxin3: BioMAP Diversity Plus: 4H Assay for Eotaxin 3 Biomarker Activity (AID 2283000).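 Note: CCL26 protein level quantified by ELISA in parallel with SRB cytotoxicity check.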 The note with it: primary human endothelial cells (HUVEC); actives raise or lower the signal. The method, boiled down: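 Chemicals were added to human umbilical vein endothelium cultures, and Eotaxin-3 was quantified by ELISA at 24 h. Values were derived by bidirectional fitting with DMSO serving as negative control and activity baseline.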

The target in experiment [7] is human Peroxisome Proliferator-activated Receptor delta (PPARd), PPARD (gene 5467) (UniProt Q03181). Nature of the experiment: ATG_PPARd_TRANS: Attagene TRANS-FACTORIAL HepG2 Assay for human Peroxisome Proliferator-activated Receptor delta (PPARd) (AID 2283002; active = hit-call score of the fitted dose curve at least 0.9, where 1 is the maximum). In a few lines: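 Read-out is induced reporter mRNA, quantified by RT-PCR with fluorescent labelling and capillary electrophoresis after 24 h dosing. Cells are HepG2 transiently carrying multiple GAL4-UAS reporter units driven by exogenous NR-GAL4 chimeras; DMSO serves as baseline.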

Read-out in experiment [8]: Intercellular Adhesion Molecule 1 (ICAM1), ICAM1 (gene 3383)
The experiment can be described thus: BSK_3C_ICAM1: BioMAP Diversity Plus: 3C Assay for Intercellular Adhesion Molecule 1 (ICAM1) Biomarker Activity (AID 2283003). The note with it: primary human endothelial cells (HUVEC); actives raise or lower the signal. The method, boiled down:
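HUVEC primary cells stimulated under 3C conditions; ICAM1 measured by ELISA 24 h after compound dosing. Curves fitted bidirectionally against the DMSO baseline. Overt cytotoxicity checked by SRB staining of parallel cultures.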

A short description of experiment [9]: BSK_3C_Proliferation: Cell Proliferation Assessment in the BioMAP Diversity Plus: 3C Assay (AID 2283006).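 Note: potency may reflect either rise or fall in cell number versus DMSO.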 The note with it: primary human endothelial cells (HUVEC). In a few lines:
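Subconfluent HUVEC (3C system) cultured with chemical; relative cell number read at 48 h by sulforhodamine B total-protein staining (0.1% SRB after 10% TCA fixation, 560 nm). Bidirectional fit relative to DMSO.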

In experiment [10] the target is Peroxisome proliferator-activated receptor gamma (Homo sapiens) (UniProt P37231). Nature of the experiment: ATG_PPARg_TRANS: Attagene TRANS-FACTORIAL HepG2 Assay for human Peroxisome Proliferator-activated Receptor-gamma (PPARg) (AID 2283007; active = hit-call score of the fitted dose curve at least 0.9, where 1 is the maximum). The method, boiled down: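 Chimeric NR-Gal4 transactivation is measured in transiently transfected HepG2 cells by reporter mRNA induction at 24 h. Detection uses RT-PCR with fluorescent labelling and capillary electrophoresis; DMSO defines baseline.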

The target of experiment [11] is Nuclear receptor subfamily 1 group I member 2 (Homo sapiens) (UniProt O75469). Nature of the experiment: ATG_PXR_TRANS: Attagene TRANS-FACTORIAL HepG2 Assay for human Pregnane X Receptor (PXR) (AID 2283008; active = hit-call score of the fitted dose curve at least 0.9, where 1 is the maximum). In a few lines:
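Read-out is fluorescence of labelled reporter cDNA fragments separated by capillary electrophoresis after RT-PCR and HpaI digestion. Source: HepG2 cells carrying PXR-GAL4/UAS reporter constructs, treated 24 h; activity fitted upward relative to DMSO.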

Experiment [12] concerns the target Cellular tumor antigen p53 (Homo sapiens) (UniProt P04637). Nature of the experiment: ATG_p53_CIS: Attagene CIS-FACTORIAL HepG2 Assay for human p53 Transcription Factor (AID 2282994). The note with it: HepG2 p53 cis-element reporter, Attagene mRNA; actives raise or lower the signal. In a few lines: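 HepG2, transient MRTU transfection (cis promoter elements, endogenous TFs); 24 h dosing; RNA isolation, RT-PCR, 6-FAM primer extension, HpaI digest, CE fluorescence; bidirectional fit vs DMSO.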

For experiment [13], the target named is human Peroxisome Proliferator-activated Receptor alpha (PPARa), PPARA (gene 5465) (UniProt Q07869). The experiment can be described thus: ATG_PPARa_TRANS: Attagene TRANS-FACTORIAL HepG2 Assay for human Peroxisome Proliferator-activated Receptor alpha (PPARa) (AID 2283001; active = hit-call score of the fitted dose curve at least 0.9, where 1 is the maximum;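 for AC50: potency for gain of reporter signal over DMSO so agonist or activator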). In a few lines:
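Read-out is fluorescence of reporter cDNA fragments resolved by capillary electrophoresis after RT-PCR. Human HepG2 liver cells carried transfected PPARa-Gal4 chimera and GAL4-UAS reporter units, treated 24 h; activity scored as increase over DMSO.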

Experiment [14] is described as follows: ATG_NRF2_ARE_CIS: Attagene CIS-FACTORIAL HepG2 Assay for human Nuclear Factor Erythroid 2 Related Factor 2 (NFR2) response to Antioxidant Response Elements (ARE) (AID 2282992).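 For AC50: reporter mRNA level measured by RT-PCR and capillary electrophoresis fluorescence.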 As to conditions: HepG2 Attagene ARE/NRF2 reporter, transcription factor activity; actives raise or lower the signal. The method, boiled down:
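Transient MRTU transfection of HepG2; 24 h compound exposure; TriZol RNA, RT with oligo(dT), PCR, 6-FAM primer extension, HpaI cut, CE. Bidirectional fit vs DMSO.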

The target in experiment [15] is human RAR-related Orphan Receptor beta (RORb), RORB (gene 6096) (UniProt Q92753). Nature of the experiment: ATG_RORb_TRANS: Attagene TRANS-FACTORIAL HepG2 Assay for human RAR-related Orphan Receptor beta (RORb) (AID 2283010; active = hit-call score of the fitted dose curve at least 0.9, where 1 is the maximum). In a few lines: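 HepG2 cells transiently transfected with GAL4-UAS reporter units expressing chimeric NR-Gal4 protein; reporter mRNA measured 24 h after dosing by RT-PCR, 6-FAM labelling and capillary electrophoresis. Gain-of-signal fitted relative to DMSO baseline.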

In experiment [16] the target is human RAR-related Orphan Receptor gamma (RORg), RORC (gene 6097) (UniProt P51449). Nature of the experiment: ATG_RORg_TRANS: Attagene TRANS-FACTORIAL HepG2 Assay for human RAR-related Orphan Receptor gamma (RORg) (AID 2283011; active = hit-call score of the fitted dose curve at least 0.9, where 1 is the maximum). The method, boiled down: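 First, HepG2 liver cells were transfected with GAL4-UAS-driven reporter constructs and the RORg-Gal4 fusion. Next, they were treated with chemical for 24 h. Finally, reporter mRNA was quantified by RT-PCR and capillary electrophoresis, with upward activity fitted against DMSO.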

A short description of experiment [17]: ATG_NF_kB_CIS: Attagene CIS-FACTORIAL HepG2 Assay for human Nuclear Factor Kappa B (NF-kB) (AID 2282991). The note with it: HepG2 Attagene cis-factorial NF-kB reporter mRNA; actives raise or lower the signal. In a few lines: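 DMSO served as negative control and baseline for bidirectional curve fitting. Transiently transfected HepG2 cells were dosed for 24 h, then reporter transcripts were measured by RT-PCR with capillary electrophoresis detection.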

Experiment [18] in a line: BSK_3C_TissueFactor: BioMAP Diversity Plus: 3C Assay for Tissue Factor Biomarker Activity (AID 2282997). The note with it: BioMAP 3C HUVEC, tissue factor biomarker readout; actives raise or lower the signal. The method, boiled down:
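ELISA read-out of Tissue Factor levels on human umbilical vein endothelium collected 24 h after chemical dosing. Gain or loss of signal was fitted relative to DMSO.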

Experiment [19] deals with Retinoic acid receptor alpha (Homo sapiens) (UniProt P10276). The experiment can be described thus: ATG_RARa_TRANS: Attagene TRANS-FACTORIAL HepG2 Assay for human Retinoic Acid Receptor alpha (RARa) (AID 2283005; active = hit-call score of the fitted dose curve at least 0.9, where 1 is the maximum). The method, boiled down:
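Reporter transcripts, measured by RT-PCR with fluorescent labeling and capillary electrophoresis after 24 h dosing, reflect activity of an exogenous human RARa–GAL4 fusion in transiently transfected HepG2. Fitted for increase relative to DMSO.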

The target of experiment [20] is human Retinoic Acid Receptor gamma (RARg), RARG (gene 5916) (UniProt P13631). Nature of the experiment: ATG_RARg_TRANS: Attagene TRANS-FACTORIAL HepG2 Assay for human Retinoic Acid Receptor gamma (RARg) (AID 2283009; active = hit-call score of the fitted dose curve at least 0.9, where 1 is the maximum). The method, boiled down: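 HepG2 transiently transfected with GAL4-UAS reporter units and chimeric NR-Gal4 constructs; 24 h compound exposure. Reporter mRNA quantified by RT-PCR, FAM labeling, HpaI digestion and capillary electrophoresis; gain-of-signal versus DMSO.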

Several values for one entry are separate records, joined by “and”; a condition that tells them apart may be missing. Equal entries are not always repeated. Records with an inconclusive call do not appear. Activity calls are given as the source filed them. Rule for the calls, unless noted: active = hit-call score of the fitted dose curve at least 0.9, where 1 is the maximum; inactive = score below 0.9.

What is called AC50 is the concentration giving half of the maximal activity seen.

Myc proto-oncogene protein (Homo sapiens), sequence (P01106 whole entry, looked up, the tested form may be a part): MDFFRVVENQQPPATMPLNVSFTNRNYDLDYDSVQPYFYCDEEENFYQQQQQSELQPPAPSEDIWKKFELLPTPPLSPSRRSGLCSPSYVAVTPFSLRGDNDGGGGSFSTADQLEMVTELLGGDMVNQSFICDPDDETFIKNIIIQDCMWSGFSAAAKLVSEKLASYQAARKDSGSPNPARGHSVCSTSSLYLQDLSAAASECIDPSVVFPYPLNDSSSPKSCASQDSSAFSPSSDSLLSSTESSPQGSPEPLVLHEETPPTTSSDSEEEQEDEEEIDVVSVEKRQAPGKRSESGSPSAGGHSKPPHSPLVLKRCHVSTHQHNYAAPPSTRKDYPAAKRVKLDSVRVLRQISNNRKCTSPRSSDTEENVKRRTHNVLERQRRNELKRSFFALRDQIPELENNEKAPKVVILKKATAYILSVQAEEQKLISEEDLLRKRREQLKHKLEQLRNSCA
human Peroxisome Proliferator-activated Receptor alpha (PPARa), PPARA (gene 5465), sequence (Q07869 whole entry, looked up, the tested form may be a part): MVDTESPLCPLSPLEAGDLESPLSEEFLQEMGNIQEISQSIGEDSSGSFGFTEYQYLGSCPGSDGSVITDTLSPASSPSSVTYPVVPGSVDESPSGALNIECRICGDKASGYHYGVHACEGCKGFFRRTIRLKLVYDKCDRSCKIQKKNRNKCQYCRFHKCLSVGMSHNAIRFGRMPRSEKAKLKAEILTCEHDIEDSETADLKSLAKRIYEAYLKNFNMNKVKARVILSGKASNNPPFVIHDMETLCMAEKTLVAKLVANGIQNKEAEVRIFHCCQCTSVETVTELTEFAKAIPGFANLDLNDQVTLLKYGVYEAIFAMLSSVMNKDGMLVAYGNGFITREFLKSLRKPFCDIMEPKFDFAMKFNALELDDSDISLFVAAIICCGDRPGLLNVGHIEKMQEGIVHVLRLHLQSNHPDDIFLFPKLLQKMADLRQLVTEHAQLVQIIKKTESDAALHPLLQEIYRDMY
Peroxisome proliferator-activated receptor gamma (Homo sapiens), sequence (P37231 whole entry, looked up, the tested form may be a part): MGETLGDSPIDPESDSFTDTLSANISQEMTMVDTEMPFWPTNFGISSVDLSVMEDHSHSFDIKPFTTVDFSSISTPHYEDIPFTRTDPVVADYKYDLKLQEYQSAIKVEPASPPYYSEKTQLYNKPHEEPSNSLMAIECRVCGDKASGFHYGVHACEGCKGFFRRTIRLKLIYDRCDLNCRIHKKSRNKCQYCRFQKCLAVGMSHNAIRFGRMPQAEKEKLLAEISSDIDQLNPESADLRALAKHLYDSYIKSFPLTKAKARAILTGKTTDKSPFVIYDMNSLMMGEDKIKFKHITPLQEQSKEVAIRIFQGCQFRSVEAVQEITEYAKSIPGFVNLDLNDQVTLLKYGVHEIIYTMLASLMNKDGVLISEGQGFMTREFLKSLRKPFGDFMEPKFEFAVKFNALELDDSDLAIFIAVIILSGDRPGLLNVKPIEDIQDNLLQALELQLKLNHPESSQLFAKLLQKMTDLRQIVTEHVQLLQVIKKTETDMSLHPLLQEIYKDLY
human Peroxisome Proliferator-activated Receptor delta (PPARd), PPARD (gene 5467), sequence (Q03181 whole entry, looked up, the tested form may be a part): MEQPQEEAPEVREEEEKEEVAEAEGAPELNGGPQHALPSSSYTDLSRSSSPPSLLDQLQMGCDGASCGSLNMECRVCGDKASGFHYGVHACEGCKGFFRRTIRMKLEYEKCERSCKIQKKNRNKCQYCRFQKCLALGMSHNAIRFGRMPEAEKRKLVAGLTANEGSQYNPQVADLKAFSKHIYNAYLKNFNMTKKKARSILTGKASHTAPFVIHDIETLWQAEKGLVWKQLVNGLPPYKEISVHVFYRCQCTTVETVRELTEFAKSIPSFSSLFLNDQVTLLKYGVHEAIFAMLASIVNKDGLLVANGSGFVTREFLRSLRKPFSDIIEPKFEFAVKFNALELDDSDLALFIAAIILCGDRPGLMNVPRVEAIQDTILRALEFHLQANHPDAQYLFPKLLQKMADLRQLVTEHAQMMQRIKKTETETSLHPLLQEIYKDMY
Nuclear receptor subfamily 1 group I member 2 (Homo sapiens), sequence (O75469 whole entry, looked up, the tested form may be a part): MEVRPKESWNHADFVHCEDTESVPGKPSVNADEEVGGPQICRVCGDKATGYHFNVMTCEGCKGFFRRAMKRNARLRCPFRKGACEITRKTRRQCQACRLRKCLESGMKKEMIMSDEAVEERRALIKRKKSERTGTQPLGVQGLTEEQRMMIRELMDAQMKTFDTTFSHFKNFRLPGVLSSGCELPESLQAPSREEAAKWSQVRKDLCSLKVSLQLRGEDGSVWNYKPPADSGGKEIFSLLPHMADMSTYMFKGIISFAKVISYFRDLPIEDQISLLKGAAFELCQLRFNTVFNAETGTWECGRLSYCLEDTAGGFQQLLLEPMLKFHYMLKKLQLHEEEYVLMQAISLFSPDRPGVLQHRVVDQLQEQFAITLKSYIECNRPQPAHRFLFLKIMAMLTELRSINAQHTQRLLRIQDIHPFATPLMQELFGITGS
Cellular tumor antigen p53 (Homo sapiens), sequence (P04637 whole entry, looked up): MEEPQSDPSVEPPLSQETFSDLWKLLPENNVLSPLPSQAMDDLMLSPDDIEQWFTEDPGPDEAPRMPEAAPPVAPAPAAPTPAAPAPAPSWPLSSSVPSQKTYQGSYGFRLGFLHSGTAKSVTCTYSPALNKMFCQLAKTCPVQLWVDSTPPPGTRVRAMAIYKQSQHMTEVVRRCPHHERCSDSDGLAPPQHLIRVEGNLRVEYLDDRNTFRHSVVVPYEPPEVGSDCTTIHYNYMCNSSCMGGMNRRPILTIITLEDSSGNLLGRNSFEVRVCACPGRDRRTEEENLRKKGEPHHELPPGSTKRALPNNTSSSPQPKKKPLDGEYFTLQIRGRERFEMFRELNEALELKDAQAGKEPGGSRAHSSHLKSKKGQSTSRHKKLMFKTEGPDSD
human RAR-related Orphan Receptor gamma (RORg), RORC (gene 6097), sequence (P51449 whole entry, looked up, the tested form may be a part): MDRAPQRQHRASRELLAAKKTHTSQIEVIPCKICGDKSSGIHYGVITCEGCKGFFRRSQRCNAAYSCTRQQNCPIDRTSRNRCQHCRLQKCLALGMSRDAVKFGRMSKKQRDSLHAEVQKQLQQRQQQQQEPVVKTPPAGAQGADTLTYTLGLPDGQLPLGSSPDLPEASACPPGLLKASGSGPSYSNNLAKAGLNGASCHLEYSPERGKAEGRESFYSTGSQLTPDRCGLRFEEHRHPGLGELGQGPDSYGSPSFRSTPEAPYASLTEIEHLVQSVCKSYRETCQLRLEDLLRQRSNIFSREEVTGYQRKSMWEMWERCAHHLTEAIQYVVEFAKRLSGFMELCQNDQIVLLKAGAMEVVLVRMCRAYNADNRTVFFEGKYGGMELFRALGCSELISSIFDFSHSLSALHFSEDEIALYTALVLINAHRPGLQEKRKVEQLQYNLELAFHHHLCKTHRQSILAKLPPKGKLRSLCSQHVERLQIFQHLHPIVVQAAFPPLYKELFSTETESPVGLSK
human RAR-related Orphan Receptor beta (RORb), RORB (gene 6096), sequence (Q92753 whole entry, looked up, the tested form may be a part): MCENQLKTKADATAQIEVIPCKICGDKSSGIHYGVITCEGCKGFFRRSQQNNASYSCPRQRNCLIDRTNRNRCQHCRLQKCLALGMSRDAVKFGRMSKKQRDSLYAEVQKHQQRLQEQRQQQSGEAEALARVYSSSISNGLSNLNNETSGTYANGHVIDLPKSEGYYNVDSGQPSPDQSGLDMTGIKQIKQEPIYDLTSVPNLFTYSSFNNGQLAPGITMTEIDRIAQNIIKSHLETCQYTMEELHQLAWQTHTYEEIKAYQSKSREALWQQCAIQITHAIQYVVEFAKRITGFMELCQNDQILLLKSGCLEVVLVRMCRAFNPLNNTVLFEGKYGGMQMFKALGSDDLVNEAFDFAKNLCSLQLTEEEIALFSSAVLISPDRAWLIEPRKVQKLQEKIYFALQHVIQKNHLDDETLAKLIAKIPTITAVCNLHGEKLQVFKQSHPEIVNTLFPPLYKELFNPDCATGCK
human Retinoic Acid Receptor gamma (RARg), RARG (gene 5916), sequence (P13631 whole entry, looked up, the tested form may be a part): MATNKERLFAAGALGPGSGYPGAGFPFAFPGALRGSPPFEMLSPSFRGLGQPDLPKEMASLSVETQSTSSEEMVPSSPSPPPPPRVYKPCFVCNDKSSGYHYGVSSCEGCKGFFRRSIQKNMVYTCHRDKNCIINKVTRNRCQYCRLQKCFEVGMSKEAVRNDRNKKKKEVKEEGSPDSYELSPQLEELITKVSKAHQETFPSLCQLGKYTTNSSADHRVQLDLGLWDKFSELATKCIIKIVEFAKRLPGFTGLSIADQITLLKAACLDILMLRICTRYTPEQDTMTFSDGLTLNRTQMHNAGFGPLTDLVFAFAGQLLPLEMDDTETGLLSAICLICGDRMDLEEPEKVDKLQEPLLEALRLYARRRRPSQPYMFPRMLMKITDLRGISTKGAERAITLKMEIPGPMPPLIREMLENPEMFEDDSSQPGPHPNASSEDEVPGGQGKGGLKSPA
Retinoic acid receptor alpha (Homo sapiens), sequence (P10276 whole entry, looked up, the tested form may be a part): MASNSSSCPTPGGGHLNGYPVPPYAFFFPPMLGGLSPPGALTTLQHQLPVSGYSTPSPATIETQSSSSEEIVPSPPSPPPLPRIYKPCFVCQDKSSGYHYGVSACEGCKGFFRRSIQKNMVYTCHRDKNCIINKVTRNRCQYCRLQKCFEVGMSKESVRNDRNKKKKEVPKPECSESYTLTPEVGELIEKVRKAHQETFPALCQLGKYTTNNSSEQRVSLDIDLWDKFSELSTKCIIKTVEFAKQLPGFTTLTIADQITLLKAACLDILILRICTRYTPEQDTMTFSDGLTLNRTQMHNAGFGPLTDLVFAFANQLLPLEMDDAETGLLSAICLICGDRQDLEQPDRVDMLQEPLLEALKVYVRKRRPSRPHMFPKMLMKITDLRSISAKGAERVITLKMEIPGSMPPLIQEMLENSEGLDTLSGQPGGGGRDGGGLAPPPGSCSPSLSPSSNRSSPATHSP

As to `CC(=O)[C@H]1CC[C@H]2[C@@H]3CC=C4C[C@@H](O)CC[C@]4(C)[C@H]3CC[C@]12C`, the molecule was classed as inactive in experiment [1], in [2], in experiment [3], in [4], in [5] and in [6]. Further, the outcome in [7], in experiment [8] and in [10] was inactive. Besides, the concentration at half-maximal activity (AC50) in [9] was 7.47 µM (active) and 6.54 µM (active); in [11], 4.3 µM (active).
Regarding `CCCCCCCCCC=O`, the molecule was classed as inactive in experiment [1], in [2], in [3], in experiment [12], in experiment [4] and in [5]. Further, the outcome in [6] and in experiment [8] was inactive. In addition, the AC50 in experiment [13] is 29.6 µM (active); in experiment [10], 45.4 µM (active).
Take `O=Cc1ccc(F)cc1`: the molecule was classed as inactive in experiment [1], in experiment [2], in experiment [14], in [12], in experiment [7] and in [10]. Besides, the molecule was called inactive in experiment [11], in experiment [15] and in [16].
For the molecule `N#Cc1ccc(CC(=NNC(=O)Nc2ccc(OC(F)(F)F)cc2)c2cccc(C(F)(F)F)c2)cc1`, the result in experiment [1], in experiment [17], in experiment [14], in [3], in experiment [12] and in [18] was inactive. Also, the outcome in experiment [4], in [5], in experiment [6], in [13], in experiment [8] and in experiment [11] was inactive. Also, in experiment [10], the AC50 is 26.9 µM (active).
For `Cc1cccc(C)c1[N+](=O)[O-]`, the molecule was classed as inactive in experiment [1], in experiment [2], in [3], in experiment [19], in experiment [11] and in experiment [20]. Moreover, the call in [15] and in [16] was inactive.
Take `Cc1cccc(Nc2ccccc2C(=O)O)c1C`: the molecule was classed as inactive in experiment [1], in experiment [2], in experiment [3] and in [11]. Further, the AC50 in experiment [14] was 100 µM (active); in [13], 14.5 µM (active); in experiment [7] it was 77.8 µM (active); in experiment [10], 12.6 µM (active).
As to `CC(=O)C=CC1=C(C)CCCC1(C)C`, the molecule was called inactive in experiment [1], in [2] and in [3]. In addition, the half-maximal activity concentration (AC50) in [14] is 25 µM (active); in [10] it was 14.1 µM (active); in experiment [11], 1.02 µM (active).
In the case of `Clc1sc(Cl)c(Cl)c1Cl`, the molecule was classed as inactive in experiment [1], in experiment [2], in [14], in experiment [3], in [13] and in experiment [7]. In addition, the molecule was called inactive in experiment [11].
